Laboratory results published in ChEMBL document CHEMBL3988442, “University of Dundee, Small-Polar-MMV Screening Library” (2021).
For some assays here: Measured potencies and affinities stand elsewhere.

Tests used:
Set-up in all cases: scale not given: direction of the effect not stated beside the values
[1] = target: Protein translocase subunit SecA (Escherichia coli (strain K12)) (UniProt P10408); assay: Assay to Identify E. coli SecA ATPase Inhibitors; assay type: functional; details: 30 µM
[2] = target: T1, Ubiquitin-activating enzyme e1, putative (Leishmania donovani (strain BPK282A1)) (UniProt E9BSI1); assay: Leishmania donovani Ubiquitin Activating Enzyme (LdE1); assay type: functional; details: 30 µM
T1 sequence (whole entry): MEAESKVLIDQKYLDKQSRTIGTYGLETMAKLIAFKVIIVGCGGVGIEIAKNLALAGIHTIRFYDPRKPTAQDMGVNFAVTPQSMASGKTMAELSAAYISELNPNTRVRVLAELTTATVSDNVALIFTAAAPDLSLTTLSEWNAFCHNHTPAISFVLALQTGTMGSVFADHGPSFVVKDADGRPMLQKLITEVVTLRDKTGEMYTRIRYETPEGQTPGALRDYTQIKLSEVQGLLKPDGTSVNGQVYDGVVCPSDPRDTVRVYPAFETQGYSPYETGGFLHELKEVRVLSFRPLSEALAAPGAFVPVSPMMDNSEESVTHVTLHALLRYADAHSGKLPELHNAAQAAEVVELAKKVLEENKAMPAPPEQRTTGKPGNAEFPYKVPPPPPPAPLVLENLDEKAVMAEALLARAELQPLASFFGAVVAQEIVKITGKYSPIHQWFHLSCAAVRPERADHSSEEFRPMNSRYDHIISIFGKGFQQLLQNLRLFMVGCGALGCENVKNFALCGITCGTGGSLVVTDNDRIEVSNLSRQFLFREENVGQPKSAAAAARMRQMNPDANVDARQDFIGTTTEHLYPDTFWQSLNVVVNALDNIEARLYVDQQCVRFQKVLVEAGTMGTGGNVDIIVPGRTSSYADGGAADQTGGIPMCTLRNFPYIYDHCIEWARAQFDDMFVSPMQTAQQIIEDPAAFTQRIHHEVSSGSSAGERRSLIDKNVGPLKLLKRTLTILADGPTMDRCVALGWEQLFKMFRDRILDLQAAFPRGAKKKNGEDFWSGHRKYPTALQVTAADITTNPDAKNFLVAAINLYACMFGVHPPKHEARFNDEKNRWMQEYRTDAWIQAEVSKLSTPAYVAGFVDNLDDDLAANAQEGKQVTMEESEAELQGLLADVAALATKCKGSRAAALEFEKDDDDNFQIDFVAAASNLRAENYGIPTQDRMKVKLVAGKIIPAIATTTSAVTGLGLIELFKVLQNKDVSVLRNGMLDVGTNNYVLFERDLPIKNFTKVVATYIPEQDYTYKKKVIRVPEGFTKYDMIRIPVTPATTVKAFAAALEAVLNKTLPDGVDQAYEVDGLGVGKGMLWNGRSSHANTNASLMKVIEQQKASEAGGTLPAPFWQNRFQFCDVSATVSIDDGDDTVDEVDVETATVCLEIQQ

[3] = target: Sialic acid-binding Ig-like lectin 9 (Homo sapiens) (UniProt Q9Y336); assay: Hs-Siglec9 ALPHAscreen SOP 20170721; details: 10 µM
[4] = tested on: Trypanosoma cruzi; assay: Trypanosoma cruzi phosphomannomutase and mannose-1-phosphate guanylyltransferase assay; assay type: functional; details: 10 µM
[5] = target: T2, Arginase-2, mitochondrial (Homo sapiens) (UniProt P78540); assay: in vitro enzyme assay to detect the production of urea directly proportional to the activity of Arginase II; assay type: functional; details: 33.3 µM; also: in the data most compounds retested in dose-response had high values
T2 sequence (whole entry): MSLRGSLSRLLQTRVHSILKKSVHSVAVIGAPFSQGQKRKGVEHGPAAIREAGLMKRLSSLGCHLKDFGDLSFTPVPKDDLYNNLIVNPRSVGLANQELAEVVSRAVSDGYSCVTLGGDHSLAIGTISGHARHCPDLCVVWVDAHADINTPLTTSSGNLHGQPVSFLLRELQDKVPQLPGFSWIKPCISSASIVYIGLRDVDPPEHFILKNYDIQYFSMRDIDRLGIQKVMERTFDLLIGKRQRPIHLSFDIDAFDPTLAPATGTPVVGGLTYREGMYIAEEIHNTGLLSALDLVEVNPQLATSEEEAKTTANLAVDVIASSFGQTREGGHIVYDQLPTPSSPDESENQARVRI

[6] = target: T3, Proteasome subunit beta (Trypanosoma cruzi) (UniProt O96673); assay: Trypanosoma cruzi proteasome chymotrypsin-like activity (TcProtChymo) assay.; also: in the data most compounds retested in dose-response had high values; assay type: functional; details: 9.37 µM
T3 sequence (whole entry): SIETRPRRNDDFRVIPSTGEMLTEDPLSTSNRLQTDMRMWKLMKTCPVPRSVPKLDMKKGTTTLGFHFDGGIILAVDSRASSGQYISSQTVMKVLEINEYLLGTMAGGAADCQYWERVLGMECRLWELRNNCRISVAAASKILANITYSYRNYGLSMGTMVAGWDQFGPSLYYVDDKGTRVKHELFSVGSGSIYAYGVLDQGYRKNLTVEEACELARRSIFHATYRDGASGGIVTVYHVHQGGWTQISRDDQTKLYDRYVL

[7] = species on record: Homo sapiens; assay: To identify inhibition of the IFN signalling (Jak-Stat) pathway via expression of an eGFP reporter gene under the control of an IFN-stimulated response element (ISRE) containing MxA promoter.; assay type: functional; details: 30 µM
[8] = target: T4, Tyrosyl-tRNA synthetase, putative (Trypanosoma cruzi (strain CL Brener)) (UniProt Q4DSP6); assay: Trypanosoma cruzi tyrosyl tRNA synthetase (TcYRS) _High Tyrosine SOP; assay type: functional; details: 30 µM; also: in the data most compounds retested in dose-response had high values
T4 sequence (whole entry): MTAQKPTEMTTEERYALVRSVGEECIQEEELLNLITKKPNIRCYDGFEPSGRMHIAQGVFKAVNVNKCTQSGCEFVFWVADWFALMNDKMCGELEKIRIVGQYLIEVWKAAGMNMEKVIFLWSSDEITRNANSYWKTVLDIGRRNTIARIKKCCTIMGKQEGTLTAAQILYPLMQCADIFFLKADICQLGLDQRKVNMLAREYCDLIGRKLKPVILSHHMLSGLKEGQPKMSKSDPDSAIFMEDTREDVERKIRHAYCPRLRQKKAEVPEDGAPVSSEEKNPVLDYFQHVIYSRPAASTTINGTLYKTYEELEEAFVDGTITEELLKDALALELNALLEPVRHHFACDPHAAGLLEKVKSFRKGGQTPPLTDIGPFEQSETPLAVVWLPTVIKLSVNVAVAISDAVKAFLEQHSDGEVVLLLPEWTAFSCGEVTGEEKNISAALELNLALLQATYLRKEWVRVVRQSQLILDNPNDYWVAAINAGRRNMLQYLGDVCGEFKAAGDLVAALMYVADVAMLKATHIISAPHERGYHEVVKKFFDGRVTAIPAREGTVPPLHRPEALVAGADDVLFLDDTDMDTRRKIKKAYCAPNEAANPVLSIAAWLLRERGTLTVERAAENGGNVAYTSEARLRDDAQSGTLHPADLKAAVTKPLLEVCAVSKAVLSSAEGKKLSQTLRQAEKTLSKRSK

[9] = target: T4, Tyrosyl-tRNA synthetase, putative (Trypanosoma cruzi (strain CL Brener)); assay: Trypanosoma cruzi tyrosyl tRNA synthetase (TcYRS) SOP; assay type: functional; details: 30 µM
[10] = target: Chromo domain-containing protein 1 (Saccharomyces cerevisiae (strain ATCC 204508 / S288c) (Baker's yeast)) (UniProt P32657); assay: ScCHD-1 Enzyme Inhibition Assay; assay type: functional; details: 30 µM; also: in the data most compounds retested in dose-response had high values
Sequence of Chromo domain-containing protein 1 (Saccharomyces cerevisiae (strain ATCC 204508 / S288c) (Baker's yeast)) (P32657 whole entry, the tested form may be a part): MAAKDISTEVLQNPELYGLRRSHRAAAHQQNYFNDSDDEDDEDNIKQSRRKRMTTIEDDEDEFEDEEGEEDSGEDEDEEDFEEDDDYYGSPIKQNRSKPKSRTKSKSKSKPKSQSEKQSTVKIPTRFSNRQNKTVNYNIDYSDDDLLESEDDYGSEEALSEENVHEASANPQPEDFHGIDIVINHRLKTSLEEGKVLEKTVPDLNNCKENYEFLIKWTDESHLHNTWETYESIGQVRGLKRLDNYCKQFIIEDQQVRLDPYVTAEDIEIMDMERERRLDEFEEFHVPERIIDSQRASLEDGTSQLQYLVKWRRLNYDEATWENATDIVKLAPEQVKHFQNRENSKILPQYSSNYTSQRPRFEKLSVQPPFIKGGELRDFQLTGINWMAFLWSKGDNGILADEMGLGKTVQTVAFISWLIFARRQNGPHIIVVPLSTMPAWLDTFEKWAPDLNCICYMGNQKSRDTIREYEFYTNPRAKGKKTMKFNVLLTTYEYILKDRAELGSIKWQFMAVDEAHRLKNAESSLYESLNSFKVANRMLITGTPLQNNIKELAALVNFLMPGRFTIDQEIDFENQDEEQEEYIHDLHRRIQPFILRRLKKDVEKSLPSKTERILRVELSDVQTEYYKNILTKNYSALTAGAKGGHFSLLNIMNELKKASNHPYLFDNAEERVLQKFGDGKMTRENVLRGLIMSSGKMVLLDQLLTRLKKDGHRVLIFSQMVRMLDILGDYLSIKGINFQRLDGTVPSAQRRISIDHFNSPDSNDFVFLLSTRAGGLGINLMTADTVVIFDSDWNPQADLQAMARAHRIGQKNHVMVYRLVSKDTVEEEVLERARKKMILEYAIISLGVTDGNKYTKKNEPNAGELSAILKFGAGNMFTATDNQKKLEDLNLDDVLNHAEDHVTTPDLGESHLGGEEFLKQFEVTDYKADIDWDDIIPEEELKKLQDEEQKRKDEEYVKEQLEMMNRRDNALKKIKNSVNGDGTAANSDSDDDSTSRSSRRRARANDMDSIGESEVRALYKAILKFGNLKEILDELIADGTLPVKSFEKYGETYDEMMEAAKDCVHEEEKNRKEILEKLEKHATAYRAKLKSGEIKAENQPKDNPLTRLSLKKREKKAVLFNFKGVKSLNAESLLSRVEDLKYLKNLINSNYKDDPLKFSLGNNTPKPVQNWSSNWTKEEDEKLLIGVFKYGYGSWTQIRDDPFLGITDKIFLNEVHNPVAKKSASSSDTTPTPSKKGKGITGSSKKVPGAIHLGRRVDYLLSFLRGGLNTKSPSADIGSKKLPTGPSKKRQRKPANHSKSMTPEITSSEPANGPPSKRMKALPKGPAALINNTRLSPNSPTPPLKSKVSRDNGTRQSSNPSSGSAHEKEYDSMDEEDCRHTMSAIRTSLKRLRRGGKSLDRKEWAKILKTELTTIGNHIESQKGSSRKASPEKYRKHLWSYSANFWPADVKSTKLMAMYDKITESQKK

Sequence of Protein translocase subunit SecA (Escherichia coli (strain K12)) (P10408 whole entry): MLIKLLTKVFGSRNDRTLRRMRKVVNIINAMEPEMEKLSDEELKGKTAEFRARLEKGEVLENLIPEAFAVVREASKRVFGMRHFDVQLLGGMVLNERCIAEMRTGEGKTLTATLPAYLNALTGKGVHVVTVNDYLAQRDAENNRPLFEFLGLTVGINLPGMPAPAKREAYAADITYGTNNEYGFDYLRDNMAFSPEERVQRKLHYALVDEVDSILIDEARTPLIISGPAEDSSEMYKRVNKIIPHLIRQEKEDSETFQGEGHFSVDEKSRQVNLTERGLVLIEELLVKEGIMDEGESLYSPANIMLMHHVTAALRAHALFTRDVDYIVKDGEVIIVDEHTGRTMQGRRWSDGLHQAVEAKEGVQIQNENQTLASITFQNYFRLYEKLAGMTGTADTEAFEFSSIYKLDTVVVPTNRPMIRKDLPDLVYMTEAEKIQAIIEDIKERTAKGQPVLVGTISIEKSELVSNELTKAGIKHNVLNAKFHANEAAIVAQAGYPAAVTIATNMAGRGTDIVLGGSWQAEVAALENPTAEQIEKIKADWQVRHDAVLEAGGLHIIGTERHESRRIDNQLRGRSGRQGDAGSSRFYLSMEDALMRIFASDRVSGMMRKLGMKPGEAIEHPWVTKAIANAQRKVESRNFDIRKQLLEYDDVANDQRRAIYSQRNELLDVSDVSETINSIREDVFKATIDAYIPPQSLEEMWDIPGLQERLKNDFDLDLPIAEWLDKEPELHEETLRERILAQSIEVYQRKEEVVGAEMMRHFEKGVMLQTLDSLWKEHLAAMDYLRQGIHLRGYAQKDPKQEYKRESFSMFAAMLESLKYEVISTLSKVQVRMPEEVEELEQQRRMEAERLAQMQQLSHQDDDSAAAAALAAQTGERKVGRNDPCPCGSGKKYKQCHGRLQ
Sequence of Sialic acid-binding Ig-like lectin 9 (Homo sapiens) (Q9Y336 whole entry): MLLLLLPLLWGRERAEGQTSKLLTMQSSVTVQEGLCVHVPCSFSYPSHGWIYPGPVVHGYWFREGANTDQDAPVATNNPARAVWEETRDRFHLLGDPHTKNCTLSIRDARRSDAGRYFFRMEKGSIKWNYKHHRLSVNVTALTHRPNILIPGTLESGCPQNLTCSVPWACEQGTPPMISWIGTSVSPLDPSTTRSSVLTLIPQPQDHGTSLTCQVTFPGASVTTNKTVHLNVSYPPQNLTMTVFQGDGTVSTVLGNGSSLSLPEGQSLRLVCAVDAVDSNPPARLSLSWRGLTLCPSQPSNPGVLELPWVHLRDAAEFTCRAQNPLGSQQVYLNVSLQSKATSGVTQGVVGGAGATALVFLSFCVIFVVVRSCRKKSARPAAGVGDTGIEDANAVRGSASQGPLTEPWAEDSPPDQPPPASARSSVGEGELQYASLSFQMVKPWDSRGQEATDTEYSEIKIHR

| Structure (SMILES) | Percent Effect [1] [%] | Percent Effect [2] [%] | Percent Effect [3] [%] | Percent Effect [4] [%] | Percent Effect [5] [%] | Percent Effect [6] [%] | Percent Effect [7] [%] | Percent Effect [8] [%] | Percent Effect [9] [%] | Percent Effect [10] [%] |
| --- | --- | --- | --- | --- | --- | --- | --- | --- | --- | --- |
| CC(C)c1cc(C(F)(F)F)n2nc(CCC(=O)O)nc2n1 | 1.24 | 14.7 | -8.51 | -3.94 | 2.65 | 10.5 | 19.8 | 6.35 | 7.5 | -17.9 |
| Cc1nc(C)n(CC2CCCN2Cc2cn3ccsc3n2)n1 (stereo not given) | 1.01 | 12.8 | -7.58 | -2.72 | -1.23 | 19 | 27.5 | 3.35 | 13.2 | -5.22 |
| CC(C)CN1CCC2(CCN(C(=O)c3ccc(F)cc3)CC2)C1=O | -1.91 | 19.5 | 0.691 | 1.5 | 0 | 6.27 | -20.9 | 11.6 | 22.5 | -8.66 |
| COc1cccc(OCC2CCCN(C(C)=O)C2)c1 (stereo not given) | -1.78 | 14.7 | -3.67 | -0.395 | -3.1 | 25.4 | 8.14 | 2.12 | 15 | -24.1 |
| O=C(Cc1ccccc1Cl)N1CCCC(n2cncn2)C1 (stereo not given) | -7.8 | 5.13 | 0.737 | -2.91 | 4.51 | -2.65 | 22.2 | 2.39 | 8.43 | 1.66 |
| COCCC(=O)N1CCC2(CC1)CC(c1ccccc1)CN(C)C2 (stereo not given) | -6.06 | 5.41 | 7.24 | 2.42 | 1.75 | 18.7 | -4.11 | 4.79 | 12.2 | -5.37 |
| Cc1nc([C@@H]2C[C@@H]3CCN(C(=O)Cc4ccsc4)C[C@H]3O2)no1 | -3.1 | -1.3 | -5.06 | -3.21 | -1.62 | 10.5 | -23.3 | -1.58 | 0 | -2.29 |
| O=C1CC(c2ccncc2)C2(CCN(CCO)CC2)N1 (stereo not given) | -2.64 | 3.9 | -0.555 | 5.55 | -3.64 | 8.91 | -9.49 | -0.526 | 2.56 | 17.5 |
| Cc1cc(C(=O)NCCn2nc3ccccn3c2=O)[nH]n1 | 0.567 | 12.8 | -9.12 | -3.1 | 0 | 16.8 | 8.57 | 1.44 | 18.1 | -7.79 |
| CC(Nc1cccc(CN2CCOC2=O)c1)C(=O)NC(N)=O (stereo not given) | -7.02 | 15.4 | -17.4 | 13.1 | -4.1 | 7.76 | 15.9 | 8.13 | 18.1 | 17.9 |
| Cc1c(F)cccc1CN1CCn2nc(CNC(=O)N(C)C)cc2C1 | -5.26 | 10.8 | 14.7 | 9.21 | 28.3 | 8.05 | 4.47 | 5.85 | 17.1 | -7.8 |
